# Experimental data reported in the supplement of paper PMC6555819.
# System: THRa homodimer (NR concentration 90 nM)
# Test: PBM binding z-score (relative to random genomic background probes); higher = stronger binding; sequences stand for … in GC…GCGATTGACAGCGTAGAATGAAGG
# Summary of the method: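 Antibodies against each partner of ligand-free nuclear receptor dimers (one per run) detected binding on custom Agilent 4×180K protein-binding microarrays after 1 h incubation. The double-stranded probes had 34-nt variable regions carrying direct-repeat seeds, single-nucleotide variants, half-site ablations and random human genomic background sequences. Binding z-scores, from regression-normalized fluorescence, use the random background probes as reference.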
row,Sequence,PBM binding z-score
1,CGTCCTAGGTCAAAGGTCAGTGAAGAGATGACGG,1.39
2,TCTATTAGTCGAAGGGCAACCGACGAGTCCGTTT,-0.0492
3,TGAATGAGGTTAAAGATCGGGGAACGTGGCGTCG,0.447
4,CGTCAAAGTTGAAGGTAACGTAACAGAAAGCAGC,-0.078
5,TCAAGCAGGCCAGAGGGTCACTCAAGAGGTACGG,-0.21
6,GCTAGTTGGTCAGTAAAAGGTCACACCCCGGTCG,2.15
7,ATCGAAAGGTCGGCGAGGTGAGTATACACCGTTT,0.709
8,TCTAGCAGGCCCGAGGGTCACTCAAGAGGTACGG,-0.376
9,ACTATTAGCTGAGACGAGGGCAACCGATAGGTTG,0.251
10,TAGCCTAGGTCGTGCGGGCCAGTATAGTGTCGGC,-0.487
11,TCTTGTAGACCAATAGAGGTTAAGAAAGTGCGCT,-0.31
12,TCCAGTAGGTTAGGGGCATTCAGAATGGCGTCGA,0.179
13,ATACCAAGGTGATCTTGAGGTCGTTGATACTAAC,2.9
14,ACTATTAGTTGAGACGTGGGCAACCGATAGGTTG,-1.02
15,CCTACTGGGCCAAAAAGGTCATTGAGGCCGATAA,0.793
16,CGTCCAAGGTCATAGGAGGTCAGCGAAGACAGAT,3.42
17,GCATATAGGTAATGCAAGGTGAAAGTCCGATTGT,0.825
18,TCTAGCAGGCCAGAGGGTCATTCAAGAGGTACGG,-0.373
19,AGAATGAGGTTACCAAAGATCAGCGAAACGCTTG,0.456
20,TCTATTAGTTGATTAGGGCAGCCGAAACAGCGGA,0.285
21,ACTATTAGTTGAGAAGAGGGCAACCGATAGGTTG,-0.313
22,ACTAGCAGGCCAAGTTTGGGTCACTTAAACAAAG,1.22
